The panel holds about 83,000 compounds, 20% with a hit somewhere; the sample as a whole holds those more often.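 96-well plates, one dose, 48 hours. Percent growth reported; active if below 10.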 Unmarked numbers belong to inactive results. Calls of active or inactive are those of the source.
system: NCI-H460 lung; assay: NCI-60 one-dose screen, 48 h (100 = growth as untreated, 0 = no growth, -100 = all killed); details: 10 µM unless noted
Description: Growth inhibition of the NCI-H460 human Non-Small Cell Lung tumor cell line is measured as a screen for anti-cancer activity. Cells are grown in 96 well plates and exposed to the test compound for 48 hours. Compounds are tested at a single concentration, which is 10^-5 M for most compounds. The reported endpoint is percent growth (GI% or GIPRCNT), where numbers from 0 - 100% represent growth inhibition, and numbers from -100% - 0 represent cell death. For example, a value of 40 represents 60% growth inhibition. A value of 0 means no net growth occurred over the course of the experiment. A value of -40 indicates 40% of cells at the beginning of the experiment died by the end of the experiment. A value of -100 means all cells are dead at the end of the experiment.
NCI-60 Human Tumor Cell Lines Screen was performed using the standard one-dose NCI protocol, which is described in more detail at https://dtp.cancer.gov/discovery_development/nci-60/default.htm.
Compounds with GIPRCNT values below 10 were considered active. Activity score was based on GIPRCNT using the following formula: […]
Score is 0 for GIPRCNT values of 100 or above, 50 for GIPRCNT values of 0, and 100 for GIPRCNT values of -100.

SMILES	growth
C[C@@H]1O[C@@H](O[C@@H]2C[C@H](c3ccc4c(c3O)C(=O)C3=C(C4=O)[C@@]4(O)C(=O)C[C@](C)(O)C[C@@]4(O)C=C3)O[C@H](C)[C@H]2O)C[C@H](O)[C@@H]1O	98.5%
O=C1CC2C=CCN2C=C1NC(=O)C1CCCCC1 (stereo not given)	112%
COc1ccc2nc(Cl)c(/C=C/C(=O)c3ccc(NC(=O)CSc4nnc(-c5ccc(Cl)c(Cl)c5)n4-c4ccccc4)cc3)cc2c1	97.7%
Cn1cc(-c2csc(-c3cn(C(=O)OC(C)(C)C)c4ccccc34)n2)c2ccnc(Cl)c21	22.4%
O=P(O)(O)OCC1OC(n2cnc3c(NCc4ccccc4)ncnc32)C(O)C1O (stereo not given)	94.3%
CCCn1c(=S)sc2c1nc(C)n1c(Nc3ccccc3)nnc21	45.3%
N#Cc1c(NC(=O)c2cccs2)[n+]([O-])c2ccc(Cl)cc2[n+]1[O-]	113%
COc1ccc(C2C3=C(COC3=O)N(CCO)c3cc4c(cc32)OCCO4)cc1OC (stereo not given)	10.4%
N#C/C(=C\c1ccc(-c2ccc(Cl)cc2)o1)c1ccc(Cl)cc1	10.3%
COc1ccc(NC(=O)c2sc3nc(C)c(C(O)c4ccccc4)cc3c2N)cc1 (stereo not given)	10.1%
Cc1ccccc1CNc1c2ccccc2nc2ccccc12	6.94% (active)
CCOC(=O)c1c(-c2ccc(Cl)cc2)c(C#N)c2c(C#N)c(N)nn2c1N	77.3%
O=S(=O)(c1ccccc1)N1CCCN(c2nc(-c3ccccc3)nc3nc(-c4ccccc4)oc23)CC1	110%
COc1cc(C2C3=C(COC3=O)N(CCO)c3cc4c(cc32)OCCO4)cc(OC)c1OC (stereo not given)	1.13% (active)
CCCNc1nc2ccccc2c2c(=O)c3cccc(Cl)c3sc12	78.7%
O=C(NCc1ccc2c(c1)OCO2)NCC1CCCC(CNC(=O)NCc2ccc3c(c2)OCO3)C1 (stereo not given)	101%
CCN1CCN(CC(=O)Nc2nc3ccc(NCc4ccc(Br)cc4)cc3s2)CC1	26.3%
CN(C)c1ccc(/C=C/C(=O)c2ccccc2)cc1	105%
NS(=O)(=O)c1ccc(N/C=C/C(=O)c2cc3ccccc3oc2=O)cc1	96.8%
COc1ccc(Nc2ncc(C(N)=O)c(NCCCNC(=O)C3CCC3)n2)cc1	68.6%

SMILES	growth
N#C/C(=C\c1ccc(Cl)cc1Cl)C(=O)Nc1ncc(Cc2ccc(Cl)c(Cl)c2)s1	101%
COc1cc2oc(-c3cccc(NC(=O)c4ccc5c(c4)OCO5)c3)cc(=O)c2c(OC)c1OC	27.2%
O=C(Nc1ccccc1O)c1ccccc1Nc1ccnc(C(F)(F)F)c1	97.3%
COc1cc(C2=NN(C(C)=O)C(c3ccc(N(C)C)cc3)C2)cc(OC)c1OC (stereo not given)	107%
CN1CCCc2cc(/C=C3/SC(=S)N(CCc4ccc(O)cc4)C3=O)ccc21	95.1%
COc1ccccc1NC(=O)c1ccc(/C=C/C(=O)c2nccn2C)cc1	-43.5% (active)
N=C(N)c1ccc(-c2ccc(-c3ccc(Cl)cc3)o2)o1	-72.3% (active)
N#C/C(=C\c1ccc(Br)cc1)c1cc2ccccc2[nH]1	96.1%
CCN(CC)CCOc1ccc(Nc2ncc3cc(-c4ccc(O)cc4)c(=O)n(C)c3n2)cc1	78.9%
Nc1ccc([N+](=O)[O-])cc1N=C/C=C/c1ccccc1	54%
CCOC(=O)c1cn2ncnc(Oc3ccc(NC(=O)NC4CC4)c(F)c3)c2c1C	99.1%
Cc1nc2sc(C(=O)Nc3ccc(Cl)cc3)c(N)c2cc1C(O)c1ccccc1 (stereo not given)	17.4%
CCCCCn1sc(=O)n(Cc2ccc(CNC(=O)OCc3ccc4c(Cl)cc(Cl)c(O)c4n3)cc2)c1=O	27.1%
CCCCCCCCCCCCCCCCCCOc1ccccc1CC(=O)NCC[N+]1(C)CCOCC1	45.7%
C=CCn1c(SCC(=O)Nc2ccc(C(=O)/C=C/c3cc(OC)c(OC)c(OC)c3)cc2)nnc1-c1cc(-c2ccc(OC)cc2)nc2ccccc12	88.9%
COc1ccc(C2CC(c3ccc(Nc4nc(Nc5ccc(F)cc5)nc(Nc5ccc(F)cc5)n4)cc3)=NN2C(C)=O)cc1 (stereo not given)	101%
CCN=C1C=CC(=C(c2ccc(N(C)C)cc2)c2ccc(N(C)C)cc2)c2ccccc21	-36.8% (active)
CC(C)CCC[C@@H](C)C1CCC2C3CCC4=C/C(=N/OCCN(C)C)CC[C@]4(C)C3CC[C@@]21C (stereo not given in full)	98.5%
CCCCn1sc(=O)n(Cc2ccc(CNC(=O)OCc3ccc4c(Br)cc(Br)c(O)c4n3)cc2)c1=O	4.44% (active)
C=CC(=O)NCCOc1cccc(Nc2cc(NCCCNC(=O)C3CCC3)c(Br)cn2)c1	-18% (active)

Source: PubChem BioAssay (NCI)
